Screening data as filed in PubChem BioAssay.
An excerpt weighted towards active compounds, which were near 2.6% of everything screened.
TROY NFkB inh = inhibitors of TROY-dependent NF-kB signaling; Q293 LMP1-TROYcd NF-kB luciferase reporter, 4 h; inhibition, % at 10 µM; 0.98% of 360,000 active;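 active = compounds whose plate-normalised and pattern-corrected inhibition of the luciferase reporter signal at the single screening dose is 50% or more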
KKLEB tox = reduces viability of KKLEB cystic fibrosis airway cells | activity change (cytotoxicity), % at 5 µM | KKLEB CF airway cells viability, ATPlite luminescence, overnight; stronger effect = lower value; cells stimulated with P. aeruginosa culture filtrate | AID 602141 | 0.36% of 360,000 active;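 active = corrected activity change at or below -50% at 5 µM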
CF NFkB block = inhibitors of cystic fibrosis induced NF-kB; KKLEB NF-kB-GFP reporter, PAF-induced, GFP fluorescence overnight; inhibition, % at 5 µM; 0.86% of 360,000 active;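 active = at least 50% inhibition at 5 µM, scaled per plate between neutral and stimulator controls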;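 also: PAF is a Pseudomonas aeruginosa culture filtrate used as stimulus; plate controls were PAF-stimulated DMSO wells for no effect and unstimulated DMSO wells for full effect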
EWS-Fli inh = blocks EWS/Fli oncoprotein-driven transcription; A673 NR0B1-luciferase reporter, viability-normalised; inhibition, % at 12.6 µM; 0.67% of 350,000 active; AID 651661;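 active = mean inhibition of at least 50% after viability correction, with every replicate also passing that limit; inconclusive = mean reaches 50% but only one of two replicates passes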;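 also: firefly luciferase signal divided by Alamar Blue viability fluorescence both relative to DMSO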
LGR2 inh = blocks bursicon-induced cAMP signaling via Drosophila LGR2. HEK293 LGR2, CRE-luciferase, bursicon-stimulated, 4 h. 0.35% of 380,000 active. AID 720647. inhibition, % at 9.99 µM;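 active = drop in luminescence signal, shown as inhibition above about 50% in the replicate tests, limit read from the data, passing the limit was not always enough; inconclusive = probably only some replicates passing the limit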;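 also: agonist challenge used bursicon conditioned medium at about half maximal strength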
TWEAK-Fn14 inh = blocks TWEAK-Fn14 interaction in a reporter cell assay | inhibition, % at 10 µM | TWEAK-stimulated Fn14 reporter cells, luciferase luminescence, 8 h | 2% of 360,000 active | AID 1159606; in the data active = inhibition above about 50%
Active calls of the source: *; ? = inconclusive; nt = no result shown.

SMILES	TROY NFkB inh	KKLEB tox	CF NFkB block	EWS-Fli inh	LGR2 inh	TWEAK-Fn14 inh
CCOC(=O)[C@]12Cc3cc(Cl)ccc3[C@H]1N(CC(=O)OC)C(=O)c1ccccc12	29.5	nt	nt	nt	nt	79.8*
O=C1NCN(c2ccccc2)C12CCN(C(c1cccc3ccccc13)c1nnnn1-c1ccc3c(c1)OCCO3)CC2 (stereo not drawn)	10.2	-0.8	10.2	-0.4	13.1	36.9
COC(=O)c1c(C)n(Cc2ccc3c(c2)OCO3)c2ccc(O)cc12	11.9	17.6	29.5	nt	-15.4	53.2*
COC(=O)C[C@]1(C(=O)OC)CN(C#N)N(c2ccc(Cl)cc2)C12c1ccccc1-c1ccccc12	89.0*	-96.5*	88.2*	nt	77.9*	95.5*
Cc1nc2ccccc2c(=O)n1-c1cc([N+](=O)[O-])cc([N+](=O)[O-])c1	4.8	4.3	-4.4	9.3	2.4	-20.8
COC(=O)[C@H]1[C@H](CO)[C@H]2Cn3c(ccc(C4=CCCCC4)c3=O)[C@@H]1N2C(=O)CC1CC1	nt	nt	nt	-0.8	2.3	nt
CCOC(=O)[C@]12Cc3cc(Cl)ccc3[C@H]1N(C1CCCCC1)C(=O)c1ccccc12	57.0*	nt	nt	nt	nt	89.8*
O=C(NC[C@H]1CC[C@@H]2NC[C@@H]2O1)C1CCCC1	nt	nt	nt	7.3	nt	nt
Clc1cccc(N2CCNCC2)c1Cl	-5.7	-67.1*	-2.2	nt	nt	8.5
O=c1[nH]c2ccccc2n1C1CCN(C(c2ccccc2)c2nnnn2-c2ccc3c(c2)OCCO3)CC1 (stereo not drawn)	30.1	-86.7*	84.1*	16.7	19.1	52.4*
CCC(C)NC(=O)c1c(N)n(Cc2ccc3c(c2)OCO3)c2nc3ccccc3nc12 (stereo not drawn)	57.2*	-19.3	17.6	nt	nt	16.4
COC(=O)[C@@H]1[C@@H](CO)[C@@H]2Cn3c(cccc3=O)[C@H]1N2C(=O)C1CCC1	nt	nt	nt	-6.9	nt	nt
COc1cccc(C(c2nnnn2-c2ccc3c(c2)OCCO3)N2CCC(n3c(=O)[nH]c4ccccc43)CC2)c1OC (stereo not drawn)	33.3	-90.5*	85.3*	25.2	19.5	32.7
Cc1ccc(S(=O)(=O)CC(=O)c2cc(C)c(OC(=O)N(C)C)c(C)c2)cc1	-11.8	4.5	-4.5	-24.2	2.1	-0.8
O=C(Cc1cccnc1)N1CCCCN2[C@H](CO)[C@@H](c3ccc(C#CC4(O)CCCC4)cc3)[C@H]2C1	nt	nt	nt	-1.9	15.2	nt
COc1ccc(-n2nnnc2C(C2CC2)N2CCC(n3c(=O)[nH]c4ccccc43)CC2)cc1 (stereo not drawn)	18.6	-15.7	-3.1	2.5	10.1	27.9
O=C(NCCN1CCOCC1)c1ccc(Cl)nc1Cl	6.7	6.0	-23.3	3.6	-28.4	-13.9
CC(C)C(NC(=O)C(C(C)C)N(C)C)C(=O)N(C)C(C(=O)N1CCCC1C(=O)N1CCCC1C(=O)NCc1ccccc1)C(C)C (stereo not drawn)	16.9	-42.2	64.1*	55.9*	-16.4	4.7
O=C1NCN(c2ccccc2)C12CCN(C(c1cc3ccccc3o1)c1nnnn1-c1ccc3c(c1)OCCO3)CC2 (stereo not drawn)	26.3	-5.5	21.4	5.1	6.5	45.5
COc1ccc(C2=CC(c3ccc(OC)c(OC)c3)c3c(c4ccccc4oc3=O)O2)cc1OC (stereo not drawn)	16.7	3.9	1.9	57.7*	14.5	10.9
O=c1oc2ccccc2c(O)c1[C@H]1c2ccc(O)cc2Oc2c1c(=O)oc1ccccc21	65.1*	-3.5	-18.2	-7.9	-2.7	42.6
COc1ccc(C2C(C#N)=C(N)Oc3c2c(=O)oc2ccccc32)cc1Cn1cc([N+](=O)[O-])cn1 (stereo not drawn)	-7.5	-3.3	11.9	nt	nt	-2.9
CCOC(=O)[C@]12Cc3cc(C)ccc3[C@H]1N(C)C(=O)c1ccccc12	5.5	nt	nt	2.3	12.6	11.9
C/C=C/c1ccc(C2[C@@H]3CN(Cc4cocn4)C[C@H]2N3)cc1 (stereo partly drawn)	nt	nt	nt	-11.2	3.5	nt
O=C(Cc1ccccc1)N1C[C@@H]2[C@H](c3ccccc31)[C@H](CO)N2Cc1ccccc1	nt	nt	nt	11.1	0.3	nt
SMILES	TROY NFkB inh	KKLEB tox	CF NFkB block	EWS-Fli inh	LGR2 inh	TWEAK-Fn14 inh
CCN(CC)C(=O)c1ccc(NC(=O)CCCSc2ccccc2)cc1	-4.2	8.7	-9.7	-49.5	0.1	-3.8
C[C@H]1CN([C@@H](C)CO)C(=O)CCCn2cc(nn2)CO[C@H]1CN(C)C(=O)Oc1ccc2ccccc2c1	nt	nt	nt	-0.5	1.9	nt
COC(=O)[C@@H]1[C@@H](C(=O)OC)C2(c3ccccc3-c3ccccc32)N(c2ccc(Cl)cc2)N1C#N	83.8*	-74.8*	92.2*	nt	36.2	26.1
c1ccc2c(N3CCNCC3)cccc2c1	6.8	0.4	-8.7	0.7	5.8	-2.0
CCCCCCCCCCCCCCCC[N+](C)(C)C	25.0	29.9	74.8*	57.0*	38.5	-20.5
O=C(c1ccc(Cl)cc1)C1CCCN(Cc2cccc3cnccc23)C1 (stereo not drawn)	85.2*	-5.5	-5.3	18.7	13.1	20.9
Cc1cc(OC(=O)CCNC(=O)OC(C)(C)C)c2c3c(c(=O)oc2c1)CCC3	36.6	-4.7	-3.0	nt	?	62.9*
Cc1nc2ccc(Br)cc2c(=O)n1-c1ccc([N+](=O)[O-])c(C(F)(F)F)c1	55.8*	-14.2	4.0	14.2	?	36.2
COc1ccc(-n2nnnc2C(c2ccccc2)N2CCC(n3c(=O)[nH]c4ccccc43)CC2)cc1 (stereo not drawn)	23.5	-70.1*	81.4*	-3.4	17.8	43.3
CC(C)NC(=O)N1[C@@H]2Cn3c(ccc(-c4cccc(C(=O)N(C)C)c4)c3=O)[C@H]1[C@@H](C(=O)O)[C@@H]2CO	nt	nt	nt	-7.2	0.9	nt
Cc1ccc(NC(=O)c2ncn(CCCNCCN3CCOCC3)n2)cc1C	-0.6	10.1	-16.0	-1.8	5.2	70.4*
CCOC(=O)[C@]12Cc3cc(OC)ccc3[C@H]1N(C1CCCCC1)C(=O)c1ccccc12	48.4	nt	nt	56.6*	50.4*	65.8*
O=C(c1cccc(Cl)c1)C1CCCN(Cc2cccc3cnccc23)C1 (stereo not drawn)	7.7	-21.9	29.6	12.6	47.8	25.6
COc1cc(/C=C/c2nc3ccccc3c(=O)n2-c2ccccc2O)ccc1O	18.3	13.5	-56.6	9.6	1.6	56.4*
